In PubChem BioAssay AID720697 (Broad Institute, 2013):
Measured potencies and affinities stand elsewhere. Results filed as inconclusive are left out. Activity calls are given as the source filed them.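 How the source made its calls: active means signal loss with fitted half-maximal concentration at or below twice the top valid tested dose in every test run; inconclusive means runs disagree, flat 30 to 70% signal loss, or poor fit; inactive means all runs flat, opposite direction, or potency beyond limit.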

experiment: HEK293T cytotoxicity, dose response, cytotoxicity control for miR-122 modulator project, cell-based, inhibitor set, cherry-pick, set 2 (AID 720697); conditions: HEK293T viability, CellTiter-Glo luminescence, 48 h; series mostly up to 26 µM; activity change, negative = cytotoxicity: at the top concentration;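 further: 0% = median of neutral control wells and -100% = MG132 positive control wells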

Row | Compound | activity change, negative = cytotoxicity
1 | CC(C)C(=O)Nc1ccc2c(c1)C(=O)N(C)[C@@H]1CC[C@H](CC(=O)NCc3cccc(F)c3)O[C@H]1CO2 | 56.6% [at 23.5 µM] (inactive)
2 | CN1C(=O)c2cc(NC(=O)Nc3cccc(Cl)c3)ccc2OC[C@@H]2O[C@H](CC(=O)NCCc3ccncc3)CC[C@H]21 | 142% (inactive)
3 | COc1ccc(OC)c(Nc2cc(C)nc3ccc(C)cc23)c1 | -30% [at 6 µM] (inactive)
4 | Cc1c(CC(=O)NCCCC(=O)O)c(=O)oc2cc3occ(-c4ccccc4)c3cc12 | 75.4% (inactive)
5 | COCC(=O)N(C)C[C@H]1[C@H](c2ccccc2)[C@@H](CO)N1C(=O)NC(C)C | 101% (inactive)
6 | COc1cccc(-c2nn(-c3ccccc3)cc2CO)c1 | -8.74% (inactive)
7 | CNC(=O)C[C@H]1CC[C@H]2[C@H](COc3ccc(NC(=O)c4cccc(OC)c4)cc3C(=O)N2C)O1 | 66.9% (inactive)
8 | CCc1ccccc1NC(=O)CN(C)C(=O)Cn1ncc(Cl)c(Cl)c1=O | -65.2% [at 6 µM] (inactive)
9 | O=C(CSc1nc2ccccc2s1)N1CCOCC1 | 56.6% (inactive)
10 | CC(=O)c1ccc(Nc2nc3ccc(C)cc3n3cnnc23)cc1 | 52.6% (inactive)
11 | COCC(=O)Nc1ccc2c(c1)C(=O)N(C)[C@H]1CC[C@@H](CC(=O)NCCCN(C)C)O[C@@H]1CO2 | 15.3% (inactive)
12 | Cc1nc(C)c(C(=O)Nc2ccc(Oc3ccccc3)cc2)o1 | 32.1% (inactive)
13 | C[C@H](CO)N1C[C@H](C)[C@H](CN(C)C(=O)NC2CCCCC2)Oc2ncc(-c3cccc(C(F)(F)F)c3)cc2C1=O | 124% [at 23.5 µM] (inactive)
14 | Cc1cc(C(C)(C)C)cc(S(=O)(=O)NCCc2ccncc2)c1C | 101% (inactive)
15 | CC(C)C(=O)Nc1ccc2c(c1)C(=O)N(C)[C@H]1CC[C@@H](CC(=O)NCCCN(C)C)O[C@H]1CO2 | 82% (inactive)
16 | CN1C(=O)c2cc(NC(=O)c3ccc(C(F)(F)F)cc3)ccc2OC[C@@H]2O[C@@H](CC(=O)NCc3ccc4c(c3)OCO4)CC[C@@H]21 | 10.8% [at 23.5 µM] (inactive)
17 | c1ccc(-c2nnc3n2CCCC3)cc1 | 47.8% (inactive)
18 | CNC(=O)C[C@@H]1CC[C@@H]2[C@@H](COc3ccc(NC(=O)c4ccccc4F)cc3C(=O)N2C)O1 | 102% [at 23.5 µM] (inactive)
19 | COc1ccc(CNC(=O)C[C@H]2CC[C@H]3[C@H](COc4ccc(NC(=O)C(C)C)cc4C(=O)N3C)O2)cc1 | -14.2% (inactive)
20 | CN1C(=O)c2cc(NC(=O)Cc3ccccc3)ccc2OC[C@H]2O[C@@H](CC(=O)NC3CCC3)CC[C@H]21 | 49.9% (inactive)

Row | Compound | activity change, negative = cytotoxicity
21 | CCNC(=O)C[C@@H]1CC[C@H]2[C@H](COc3ccc(NC(=O)c4ccccc4)cc3C(=O)N2C)O1 | 92.7% (inactive)
22 | CO[C@@H]1CN(C)C(=O)c2ccc(NS(C)(=O)=O)cc2OC[C@H](C)N(C(=O)CN(C)C)C[C@@H]1C | -24.6% (inactive)
23 | CO[C@H]1CN(C)C(=O)c2cc(NC(C)=O)ccc2OC[C@@H](C)N(C(=O)c2ccccn2)C[C@H]1C | -42.3% (inactive)
24 | CC(=O)Oc1ccc2c(c1)C(=O)c1ccccc1CO2 | -73.2% (inactive)
25 | COc1cccc(C(=O)Nc2ccc3c(c2)C(=O)N(C)[C@H]2CC[C@H](CC(=O)NCc4ccc(F)cc4)O[C@H]2CO3)c1 | -30% (inactive)
26 | C/C=C/c1ccc([C@@H]2[C@@H](CNC(=O)CC)N(Cc3ccccn3)[C@H]2CO)cc1 | 92% (inactive)
27 | C[C@@H]1CN([C@@H](C)CO)S(=O)(=O)c2ccc(C#CC3CC3)cc2O[C@@H]1CN(C)C(=O)c1cccc(F)c1 | 11.4% (inactive)
28 | C[C@H](NC(=O)C[C@H]1CC[C@@H]2[C@@H](COc3ccc(NS(=O)(=O)c4ccc(Cl)cc4)cc3C(=O)N2C)O1)c1ccccc1 | 77.1% (inactive)
29 | CCCNC(=O)Nc1ccc2c(c1)OC[C@H](C)N(CCC)C[C@H](C)[C@H](OC)CN(C)C2=O | 31.9% (inactive)
30 | CN1C(=O)c2cc(NC(=O)c3cccc(F)c3)ccc2OC[C@@H]2O[C@H](CC(=O)O)CC[C@@H]21 | 120% [at 23.5 µM] (inactive)
31 | COCC(=O)N(C)C[C@H]1Oc2cc(-c3ccccc3F)ccc2S(=O)(=O)N([C@@H](C)CO)C[C@@H]1C | -29.1% (inactive)
32 | CN1C(=O)c2cc(NC(=O)c3cccc(F)c3)ccc2OC[C@@H]2O[C@@H](CC(=O)O)CC[C@H]21 | 97.3% [at 23.5 µM] (inactive)
33 | C/C=C/c1ccc([C@H]2[C@@H](CO)N(Cc3ccccn3)[C@H]2CNC(=O)CC)cc1 | 144% (inactive)
34 | Cc1ccccc1NC(=O)Nc1ccc2c(c1)C(=O)N(C)[C@@H]1CC[C@H](CC(=O)NCC3CC3)O[C@@H]1CO2 | 119% (inactive)
35 | O=C(COC(=O)Cc1ccc(S(=O)(=O)N2CCOCC2)s1)Nc1ccc2c(c1)OCO2 | 61.9% (inactive)
36 | CO[C@H]1CN(C)C(=O)c2cc(NC(=O)c3cccc(Oc4ccccc4)c3)ccc2OC[C@@H](C)NC[C@H]1C | 14.2% (inactive)
37 | Cc1cc(C)n(C(=O)Cn2nc(C)c(Br)c2C)n1 | 1.02% (inactive)
38 | COCC(=O)N(C)C[C@H]1Oc2cc(C#Cc3cccnc3)ccc2S(=O)(=O)N([C@@H](C)CO)C[C@@H]1C | 3.54% (inactive)
39 | COCC(=O)N(C[C@H]1[C@H](c2ccccc2)[C@H](CO)N1C(=O)NC(C)C)C(C)C | 33.3% [at 23.5 µM] (inactive)
